F508del corr: CFTR F508del correction in bronchial cells | CFBE cells, YFP halide quenching; stimulated with forskolin plus potentiator P3; % fluorescence drop versus neutral controls | activity (quench increase), % at 7.58 µM | actives 0.36% (n = 350,000);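 active means mean added fluorescence quench of at least 8% versus neutral control, with both replicates also reaching 8%; inconclusive means only one of the mean or replicate conditions met; inactive means mean below 8% and not both replicates reaching 8%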;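 further: cells transiently co-express mutant CFTR-F508del with the halide-sensitive YFP; corrector assay measuring rescue of mutant channel to the surface after 24 h compound exposure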
HIV Env fusion: HIV envelope-mediated fusion inhibition. inhibition, % at 12.3 µM. AID 651610. HeLa-JRFL Env/CEM21 cell fusion, luciferase. actives 1.1% (n = 360,000);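 active means mean replicate inhibition score of at least 50 and every replicate individually at or above 50; inconclusive means only one of the two criteria met; inactive means mean below 50 and not all replicates reaching 50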
MITF TRPM1 HTS: MITF TRPM1 promoter activation in melanoma cells; AID 588334; activation, % at 12.5 µM; SK-MEL-5 TRPM1-promoter luciferase, 24 h; % of positive control, neutral wells = 0; actives 0.75% (n = 300,000);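 active means mean activation of at least 80% with every replicate also reaching 80%; inconclusive means mean reaches 80% but some replicate falls short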
INS-1E GSIS act: GLuc luminescence reporter in INS-1E cells, primary screen for activators of glucose-dependent secretion of insulin. INS-1E GLuc reporter insulin secretion, 2-3 h. activation, % at 16.6 µM. actives 0.61% (n = 370,000). AID 743287;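 active means lowest replicate activation of at least 40%, so every replicate reaches that level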
Wnt act: activators of Wnt/beta-catenin signaling. Wnt/beta-catenin reporter cell assay, activator, plate reader. activation, % at 9.35 µM. actives 1.2% (n = 300,000). AID 743398; in the data active means activation above about 30%, passing the limit was not always enough; inconclusive means no clear call, values can overlap the other calls
Large screens that a line does not name were inactive; [ ] = another dose, or the depositor's remark. Only some compounds are listed: those with a hit (about 2.7% of all), similar ones and a draw of the others.

Cc1cc(C)c2c(N)c(C(=O)NC3CCCC3)sc2n1	none
C[C@H]1CN([C@@H](C)CO)C(=O)c2c(c3ccccc3n2C)-c2ccccc2CO[C@H]1CN(C)Cc1cccc(F)c1	HIV Env fusion 67 (no result: MITF TRPM1 HTS)
CC(O)C(NS(=O)(=O)c1ccc(Cl)cc1)C(=O)OCC(=O)c1ccc2c(c1)NC(=O)CO2 (stereo unspecified)	none
CCCCc1c(-c2ccccc2OC)ncn1Cc1ccccc1C	INS-1E GSIS act 186 (no result: MITF TRPM1 HTS)
O=C(NCc1ccco1)/C(=C/c1cccc(C(F)(F)F)c1)c1nc2ccccc2[nH]1	none (no result: F508del corr)
CCCCc1c(-c2ccccc2OC)ncn1Cc1ccc(-c2ccccc2)cc1	none (no result: MITF TRPM1 HTS)
Cc1ccccc1C(=O)Nc1c(C(=O)N2CCCC2)cnn1-c1ccccc1	none (no result: HIV Env fusion)
CC=Cc1ccc2n(c1=O)C[C@@H]1[C@@H](CO)[C@H](C(=O)Nc3ccc(-c4ccccc4)cc3)N(C(C)=O)[C@H]21 (mixture of isomers)	none (no result: HIV Env fusion, MITF TRPM1 HTS, Wnt act)
CC(C)NC(=O)Nc1ccc2c(c1)C(=O)N([C@@H](C)CO)C[C@@H](C)[C@@H](CN(C)C(=O)Nc1ccc(C(F)(F)F)cc1)OCCCC[C@@H](C)O2	HIV Env fusion 78.9[16.7 µM] (no result: MITF TRPM1 HTS, Wnt act)
COc1ccc2c3c([nH]c2c1)[C@@H](CO)N(C(=O)NC(C)C)CC31CCN(C(=O)C2CCCCC2)CC1	none (no result: HIV Env fusion, MITF TRPM1 HTS, Wnt act)
C[C@H]1CCCCO[C@H](CN(C)C(=O)Nc2ccc(C(F)(F)F)cc2)[C@@H](C)CN([C@@H](C)CO)C(=O)c2cc(NC(=O)Nc3ccc(F)cc3)ccc2O1	F508del corr 8.0, HIV Env fusion 76.7[16.7 µM] (no result: MITF TRPM1 HTS, Wnt act)
COc1cc(NS(=O)(=O)c2ccc(NC(=S)NC(=O)/C=C/c3ccc(F)cc3)cc2)ncn1	Wnt act 41
Brc1ccc(-c2cn3c(n2)SCC3)cc1	Wnt act 41.6
COc1ccc(C(=S)Nc2ccc(N(C)C)cc2)cc1	Wnt act 68.4 (no result: F508del corr, INS-1E GSIS act)
COCc1nc2oc3ccccc3c(=O)c2cc1C(=O)OC	MITF TRPM1 HTS 88
O=C(c1ccccc1)N1C[C@@H]2[C@H](c3ccccc31)[C@H](CO)N2C(=O)c1cccc(F)c1	none (no result: HIV Env fusion, MITF TRPM1 HTS, Wnt act)
C[C@H](CO)N1C[C@H](C)[C@@H](CN(C)C(=O)C2CCCCC2)Oc2cc(C3=CCCCC3)ccc2S1(=O)=O	none (no result: MITF TRPM1 HTS, Wnt act)
Cc1nc2c(=O)n(C)c(=O)n(C)c2nc1Cl	INS-1E GSIS act 95.9 (no result: F508del corr)
O=C1/C(=C\c2ccccc2)CCc2c1[nH]c1ccccc21	Wnt act 39 (no result: F508del corr, INS-1E GSIS act)
O=C(c1cc(-c2cccc(O)c2)on1)N1CCCCC1	Wnt act 40
COc1ccc(/C=C/C(=O)Nc2cccnc2Cl)cc1	MITF TRPM1 HTS 96.8, Wnt act 43.1
Cc1ccc(S(=O)(=O)c2ccc(C)cc2)cc1	none (no result: HIV Env fusion)
COCCN(C(=O)COC(=O)c1ccc2c(c1)OCCO2)c1c(N)n(Cc2ccccc2)c(=O)[nH]c1=O	none (no result: HIV Env fusion)
O=C(C[C@@H]1C=C[C@@H](NC(=O)C2CC2)[C@H](CO)O1)NCc1ccncc1	none (no result: MITF TRPM1 HTS, Wnt act)
COc1ccc(C)cc1Nc1c2c(nc3ccccc13)CCC2	F508del corr 13
C[C@@H]1CCCCO[C@H](CN(C)Cc2ccccc2)[C@H](C)CN([C@H](C)CO)C(=O)c2cc(NS(C)(=O)=O)ccc2O1	none (no result: MITF TRPM1 HTS, Wnt act)
O=C(NC(Nc1nc2ccc([N+](=O)[O-])cc2s1)(C(F)(F)F)C(F)(F)F)c1cccnc1	HIV Env fusion 123
COc1ccc(CC(=O)O/N=C(\N)c2ccc(Br)cc2)cc1OC	none
CS(=O)(=O)c1ccc(C(=O)OCC(=O)N2CCCc3ccccc32)cc1	none
C[C@@H]1CCCCO[C@H](CN(C)S(C)(=O)=O)[C@@H](C)CN([C@H](C)CO)C(=O)c2cc(NC(=O)CCCN(C)C)ccc2O1	none (no result: MITF TRPM1 HTS, Wnt act)
COC(=O)C(CC(=O)c1ccccc1)CC(=O)c1ccccc1	none
CO[C@H]1CN(C)C(=O)c2cc(NS(C)(=O)=O)ccc2OC[C@@H](C)N(Cc2ccccn2)C[C@@H]1C	none (no result: HIV Env fusion, MITF TRPM1 HTS, Wnt act)
CCOc1ccccc1CNc1ncnc2ccc(-c3c(C)noc3C)cc12	HIV Env fusion 70
COc1ccc(NC(=O)COC(=O)CNC(=O)C2CCCCC2)cc1OC	INS-1E GSIS act 59
Cc1cc(C(F)F)n2ncc(C(=O)NCc3ccccc3F)c2n1	none (no result: HIV Env fusion)
N#Cc1c(-c2ccncc2)cc(-c2ccc(F)cc2)nc1N	INS-1E GSIS act 49.4 (no result: MITF TRPM1 HTS)
Cc1ccc(S(=O)(=O)N2CC3(C)CN(S(=O)(=O)c4ccc(C)cc4)CC(C)(C2)C3)cc1	none (no result: HIV Env fusion, INS-1E GSIS act)
CCOc1cc(C2C(C(=O)N3CCCCC3)=C(C)NC3=C2C(=O)CC(C)(C)C3)ccc1O (stereo unspecified)	Wnt act 54 (no result: F508del corr, INS-1E GSIS act)
CCc1ccc(-c2nnn(CCC(=O)OC)n2)cc1	HIV Env fusion 64.9 (no result: F508del corr, MITF TRPM1 HTS, INS-1E GSIS act)
C[C@@]12C(=O)N(CC3CCCO3)CC(=O)N1[C@@H]1c3ccccc3OC[C@@H]1[C@@H]2c1ccccc1 (stereo partly specified)	none (no result: HIV Env fusion)
N/C(=N\O)c1ccccc1-n1cccc1	none
CCC(=O)N[C@H]1C=C[C@H](CC(=O)NCc2ccc(OC)cc2)O[C@H]1CO	none (no result: MITF TRPM1 HTS, Wnt act)
CCCC(=O)NC(c1ccc(Cl)cc1)c1ccc2cccnc2c1O (stereo unspecified)	F508del corr 15

Compound activity: PubChem BioAssay, Broad Institute
